Source: PubChem BioAssay AID2057 (The Scripps Research Institute Molecular Screening Center, 2009)
About 2,100 (0.66%) of roughly 320,000 compounds were called active. The sample holds actives, similar compounds and a random draw of the others, so the mix is not that of the screen.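 Rule for the calls: active = inhibition above the mean inhibition of all tested compounds plus 3 SD, set per campaign (cut at about 40% in these data); inactive = the rest.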

Biological target: Induced myeloid leukemia cell differentiation protein Mcl-1 (Homo sapiens) (UniProt Q07820)
Assay: inhibitors of MCL1 binding to BIM-BH3, primary screen, biochemical, fluorescence polarization (AID 2057);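 note: 0% = DMSO wells and 100% = unlabeled Bim-BH3 peptide control; higher means more loss of mP so more displacement of Bim peptide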
Conditions: GST-MCL1 / FITC-Bim-BH3 fluorescence polarization; at 10.9 µM; active compounds read high

Chain of Induced myeloid leukemia cell differentiation protein Mcl-1 (Homo sapiens) (Q07820 whole entry, looked up): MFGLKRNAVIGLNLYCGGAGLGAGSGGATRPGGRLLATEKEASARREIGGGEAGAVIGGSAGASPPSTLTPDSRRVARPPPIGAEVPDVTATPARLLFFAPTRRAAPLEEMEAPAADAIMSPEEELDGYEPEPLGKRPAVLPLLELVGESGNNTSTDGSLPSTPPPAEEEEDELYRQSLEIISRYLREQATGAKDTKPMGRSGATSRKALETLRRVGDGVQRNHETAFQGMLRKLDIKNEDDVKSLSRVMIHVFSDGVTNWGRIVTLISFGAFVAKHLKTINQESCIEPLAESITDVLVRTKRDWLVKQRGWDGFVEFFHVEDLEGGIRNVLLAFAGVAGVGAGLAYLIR

Row | SMILES | inhibition
1 | O=C(C/C(=N\NC(=O)c1ccccc1Br)C(F)(F)F)c1cccs1 | 12.5% (inactive)
2 | Cc1ccc(/C=C(\C#N)C(=O)Nc2cccc3ncccc23)o1 | 138% (active)
3 | CC(CC(=O)N1CCN(c2ccccc2)CC1)S(=O)(=O)c1ccc2c(c1)NC(=O)CS2 (stereo not given) | -2.69% (inactive)
4 | CCN(CC(=O)NC1CCS(=O)(=O)C1)S(=O)(=O)c1ccccc1 (stereo not given) | -7.02% (inactive)
5 | CSc1ccccc1-c1nnc(-c2ccc(Cl)cc2)o1 | -2.22% (inactive)
6 | N/C(=N\S(=O)(=O)c1cc(C(F)(F)F)cc(C(F)(F)F)c1)c1cccs1 | 5.69% (inactive)
7 | Cc1ccc2nnn(Cc3cccc(C(C)(C)C)c3O)c2c1 | -0.36% (inactive)
8 | COc1ccccc1-c1oc2ccccc2c1C#CCCCCO | -3.18% (inactive)
9 | CCOC(=O)c1ccccc1CN1C(=O)c2ccccc2S1(=O)=O | 3.41% (inactive)
10 | O=C(c1cccnc1)N(c1cc2sc(=O)oc2c2ccccc12)S(=O)(=O)c1ccccc1 | 23.9% (inactive)
11 | CCCCC(NC(=O)c1cccc(Br)c1)C(=O)O (stereo not given) | -0.19% (inactive)
12 | Cc1cc(OCc2cc(C(=O)NCc3cc(C(C)C)no3)no2)cc(C)c1Cl | 6.88% (inactive)
13 | CC(NCc1nc2ccccc2n1C)C12CC3CC(CC(C3)C1)C2 (stereo not given) | -2.96% (inactive)
14 | Cc1ccc(C(=O)O)cc1-c1ccc(/C=C2\SC(=O)N(CC(=O)Nc3ccc4c(c3)OCO4)C2=O)o1 | 56.2% (active)
15 | COc1ccc2ccccc2c1CNCc1ccccn1 | 4.21% (inactive)
16 | O=C(C1=C(O)C(=O)N(Cc2ccccc2)C1c1cccnc1)c1ccco1 (stereo not given) | 2.72% (inactive)
17 | Cc1cc(C)n(-c2nnc(C)n2NC(=O)c2cccc(Cl)c2)n1 | -1.3% (inactive)
18 | Cc1ccsc1C(=O)NCCc1ccco1 | 7.13% (inactive)
19 | CC1(C)CCc2nc(SCc3ccccc3)c(C#N)cc2C1 | -2.93% (inactive)
20 | CCOc1ccc(C2=CC(c3ccccc3)n3ncnc3N2)cc1 (stereo not given) | 6.81% (inactive)

Row | SMILES | inhibition
21 | CSc1c(SCc2ccccc2)cnn(Cc2ccccc2)c1=O | 181% (active)
22 | CN1c2ccc(C=O)c3c(C=O)ccc(c23)N(C)C1(C)C | 167% (active)
23 | Clc1ccccc1CSc1nnc(-c2ccco2)c(-c2ccco2)n1 | 79.9% (active)
24 | C=CCOC(=O)C1=C(C)N=C2SCCC(=O)N2C1/C=C/c1ccccc1OC (stereo not given) | -0.33% (inactive)
25 | CC(=O)c1ccc(N2C(=NC(=O)C(C)C)SC3CS(=O)(=O)CC32)cc1 (stereo not given) | 2.13% (inactive)
26 | CCn1c(SCc2ccccc2)nc2cc(OC)c(OC)cc2c1=O | 3.42% (inactive)
27 | Cc1cc(CNC(=O)C2CCC(=O)N(CCc3ccc(Cl)cc3)C2)no1 (stereo not given) | 2.34% (inactive)
28 | COc1ccc(NS(=O)(=O)c2ccc(F)cc2F)cn1 | 8.27% (inactive)
29 | CNC(=O)c1cccc2nc3ccccc3nc12 | 2.56% (inactive)
30 | CC1(NC(=O)CCS(=O)(=O)c2ccc(Cl)cc2)CCS(=O)(=O)C1 (stereo not given) | -1.26% (inactive)
31 | CC1CC(=O)N(CC(=O)Nc2cccc(Cl)c2)c2ccccc2S1(=O)=O (stereo not given) | -4.67% (inactive)
32 | COC(=O)C1=C(Nc2ccc(C)cc2)C=C(C)C(C(=O)OC)C1c1ccc(F)cc1 (stereo not given) | -0.87% (inactive)
33 | Cn1cccc1/C=C1\SC(=O)N(CC(=O)Nc2ccc(F)cc2)C1=O | -0.64% (inactive)
34 | O=C(OCC(=O)N1CCOCC1)c1ccc2ccccc2c1 | -1.12% (inactive)
35 | O=C(CCNC(=O)C1CCN(S(=O)(=O)c2ccccc2)CC1)NC1CC1 | 1.06% (inactive)
36 | Cc1cc(/C=C2\SC(=Nc3ccc(N4CCOCC4)cc3)N(C)C2=O)c(C)n1-c1cccnc1 | -2.16% (inactive)
37 | CS(=O)(=O)N(CC(=O)N1CCN(c2ccc(F)cc2)CC1)C1CCCCC1 | -4.24% (inactive)
38 | CCc1cc(CNC(=O)CC2C(=O)NCCN2Cc2ccccc2C(F)(F)F)on1 (stereo not given) | 17.3% (inactive)
39 | COC(=O)c1sc(=S)n(-c2ccc(Cl)cc2)c1C | 1.56% (inactive)
40 | COc1cccc(C2Nc3cccc4cccc(c34)N2)c1 | 22.2% (inactive)

Row | SMILES | inhibition
41 | CCOC(=O)c1ccc(NC(=O)Cn2cnc3cc(C)c(C)cc32)cc1 | 5.35% (inactive)
42 | CCCN(C(=O)c1nc2nccc(C)n2n1)c1c(N)n(Cc2ccccc2)c(=O)[nH]c1=O | 0.15% (inactive)
43 | CCOP1(=O)C=C(C(C)(C)C)OC1c1ccc(F)cc1 (stereo not given) | -0.66% (inactive)
44 | COc1cccc(COc2ccc(N(C)S(=O)(=O)c3ccccc3)cc2)c1 | -7.28% (inactive)
45 | O=C(Cn1cnc2ccccc21)Nc1ccccc1-c1ccccc1 | 6.02% (inactive)
46 | CC(=O)Nc1cccc(C(=O)OCC(=O)c2ccc3c(c2)OCO3)c1 | 0.4% (inactive)
47 | CCCOc1ccc(C2c3c(oc4cc(C)c(C)cc4c3=O)C(=O)N2CCCN2CCOCC2)cc1 (stereo not given) | 14.2% (inactive)
48 | O=S(=O)([N-]c1nc2ccccc2nc1-[n+]1ccc(Cc2ccccc2)cc1)c1ccc(Br)s1 | 87.1% (active)
49 | COc1ccc(Cl)cc1NC(=O)CCS(=O)(=O)c1cc2c(cc1C)NC(=O)CO2 | 8.54% (inactive)
50 | COc1ccc(C2C=C(c3ccc(Br)cc3)Nc3nc(NS(C)(=O)=O)nn32)cc1 (stereo not given) | 175% (active)
51 | COc1ccc(NC(=O)c2cc(-c3ccc(C)o3)nc3ccccc23)cc1 | 22.5% (inactive)
52 | Cc1cc(C)n2nc(C(=O)Oc3ccc4c(c3)OCO4)nc2n1 | 3.36% (inactive)
53 | O=c1ccc2c(-c3ccccc3S(=O)(=O)O)c3ccc(O)c(O)c3oc-2c1O | 88.1% (active)
54 | COc1ccc(OC)c(NC(=O)CN(C)CCOc2ccc(Br)cc2)c1 | -19.6% (inactive)
55 | OCC1(Cc2ccccc2C(F)(F)F)CCN(Cc2ccncc2)CC1 | 4.27% (inactive)
56 | COc1ccc(C(=O)NCCNc2ccc([N+](=O)[O-])cn2)cc1 | -2.53% (inactive)
57 | Cc1cc2ccccc2n1CCC(=O)O | 49.7% (active)
58 | CN(CC(=O)NC1CCN(Cc2ccccc2)CC1)S(=O)(=O)c1ccc(Cl)s1 | 3.17% (inactive)
59 | CN(C)[C@@H]1C(=O)C(C(N)=O)=C(O)[C@@]2(O)C(=O)C3=C(O)c4c(O)ccc(Cl)c4[C@@H](O)[C@H]3C[C@@H]12 | 31.5% (inactive)
60 | CCCN1C2=C(C(=O)CCC2)C(c2ccc(O)c(Br)c2)C2=C1CCCC2=O | 43.5% (active)
